Screens (PubChem BioAssay)
DT40 TDP1 CPT – growth inhibition of DT40 Tdp1-/-;hTDP1 cells with camptothecin (screen for TDP1 inhibitors). actives 12% (n = 420,000). chicken DT40 Tdp1-/-;hTDP1 cells + 20 nM CPT, ATP luminescence, 48 h. Potency, µM (doses to about 46.2 µM), for the others: at the highest dose activity change, negative = growth inhibition, actives largely listed as inhibitors; also: potency is read from the fitted curve at half-maximal effect; nearly all actives have a fitted effect of over 55% in size
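Chicken DT40 Tdp1-/- cells stably complemented with human TDP1 were seeded at 400 cells/well in medium containing 20 nM camptothecin, exposed to pin-transferred compounds, and grown at 37 °C for at least 48 hr. Viability was read as ATP luminescence.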
TDP1 cell noCPT – qHTS for Inhibitors of human tyrosyl-DNA phosphodiesterase 1 (TDP1): qHTS in cells in absence of CPT; DT40 Tdp1-/- hTDP1 cells, no CPT, ATP luminescence, 48 h; Potency, µM (highest dose often 46.2 µM), without a hit: at the top dose activity change, negative = growth inhibition, usual class: inhibitors; actives 15% (n = 420,000); also: potency is read from the fitted curve at half-maximal effect; nearly all actives have a fitted effect of over 55% in size
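Readout: luminescence from CellTiter-Glo after 30 min in the dark at RT. Cells: DT40 Tdp1-/- with stable hTDP1, 400/well. Exposure: compounds alone, ≥48 hr, 37 °C.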
HT1080 IDH1KD tx – toxicity to HT-1080 IDH1 knockdown cells (counter line); HT-1080 IDH1 knockdown viability, ATP luminescence, 48 h; Potency, µM (highest dose often 46.1 µM), without a hit: at the top dose activity, negative = toxicity, actives largely listed as cytotoxic; actives 2% (n = 360,000);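 also: potency is read from the fitted curve at half-maximal effect; 0% = DMSO wells and -100% = cell-free medium wells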
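After a 2 h attachment period, IDH1KD HT-1080 cells took pin-transferred compound for 48 h at 37 °C; ATP-based luminescence after 10 min room-temperature reagent incubation reported viability.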
HT1080NT lethal – kills 2HG-producing HT-1080-NT fibrosarcoma cells; HT-1080-NT fibrosarcoma viability, CellTiter-Glo ATP luminescence, 48 h; Potency, µM (titrated, usually from 46.1 µM), without a hit: at the top dose activity, negative = less viability, most hits filed as cytotoxic; actives 1.6% (n = 360,000); AID 686970;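 also: NT is the 2HG producing partner of a matched IDH1 knockdown line; potency is read from the fitted curve at half-maximal effect; 0% = DMSO-treated cells and -100% = media-only wells without cells; nearly all actives have a fitted effect of over 55% in size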
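Luminescent CellTiter-Glo readout after 48 hours of compound exposure at 37 degrees C defined viability of HT-1080-NT cells. Activity was normalized to DMSO wells and cell-free media wells; concentration-response curves were fitted and assigned curve classes.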
IL-1B inflam inh – inflammasome signaling inhibition, IL-1 beta readout; THP-1 LPS/ATP IL-1B secretion, AlphaLISA, 16 h; hits give low values; activity change, % at 57.5 µM; actives 4.7% (n = 360,000); AID 743279; in the data active = activity change below about -50%; inconclusive = mostly about -30% to -49%
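Secreted IL-1B measured by AlphaLISA bead assay after 16 h compound exposure of THP-1 cells; compounds (final up to 57.5 uM) added 1 h before LPS (250 ng/mL) and ATP (1.25 mM) stimulation; lower signal means less secretion.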
ELG1 DNA repair – blocks ELG1-dependent DNA repair in HEK293T cells. HEK293T ELG1-luciferase reporter, luminescence, 16 h; DNA damage induced by 5-fluorouridine. Potency, µM (top dose mostly 46.1 µM), inactives show top-dose activity change, negative = inhibition, usual class: inhibitors. actives 2.3% (n = 330,000). AID 504467; also: potency is read from the fitted curve at half-maximal effect; nearly all actives have a fitted effect of over 55% in size
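5-Fluorouridine DNA damage + compound/DMSO, 2,000 cells/well, 16 h, 37 °C/5% CO2. ONE-Glo, 30 min RT, luminescence. Readout = decrease in reporter signal.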
Starred values were filed as active, the others as inactive; u = inconclusive; x = not tested or not shown; [ ] = dose if it differs, or a comment. Shown are actives, neighbours in structure and some others; about 19% of the full set was active somewhere. Unless noted, calls follow the shape of the dose curve; as a rule, active = well fitted curve in the direction sought with a large enough effect; inconclusive = small, poorly fitted or top-dose-only effect, or another doubt; inactive = no such curve, though single readings can be large; an effect the other way counts as inactive or inconclusive. Unless noted, % is scaled to controls: 0 for no effect and ±100 for the full control effect.

SMILES	DT40 TDP1 CPT	TDP1 cell noCPT	HT1080 IDH1KD tx	HT1080NT lethal	IL-1B inflam inh	ELG1 DNA repair
O=C(C[N+]1(CCc2ccccc2)CCOCC1)c1ccccc1	2.4%	-25.7%	x	x	x	x
COc1cc2cc(CN(CCc3cccc(C)c3)C(=S)NCCCN(C)C)c(=O)[nH]c2cc1OC	-28.6%	u	-0.3%	-14.3%	u	-8.1%
CCOC(=O)c1ccc(S(=O)(=O)N2CCN(CCC#N)CC2)cc1	0.5%	-25.7%	9.5%	9.5%	34.4	27.7%
O=C(CN1C(=O)CSc2ccc(S(=O)(=O)N3CCCC3)cc21)NCc1ccc(F)cc1Cl	-29.7%	-29.1%	x	x	x	x
CCC(=O)NCCc1nc2cc(NC(=O)c3ccc(F)cc3)ccc2n1C	17.4%	3.2%	-0.5%	2.4%	2.9	u
Cc1ccc(C=Nc2ccccc2C(N)=O)cc1	2.82µM*	3.16µM*	5.62µM*	7.08µM*	40.5	u
COc1cccc(Cn2c(=O)c(CCc3ccccc3)nc3cnc(OC)nc32)c1	u	23.1µM*	x	x	x	x
O=C(NCc1ccccc1CN1CCCC1)c1ccc(S(=O)(=O)Nc2ccccc2)cc1	20.6µM*	13µM*	u	-15.9%	u	x
COc1cc2c(cc1OC)C(COc1ccc(F)cc1)N(C(=O)Cc1ccc(F)cc1)CC2 (stereo unspecified)	25.9µM*	16.4µM*	x	x	x	x
Cc1ncc(CN2CCCC(CCC(=O)NCc3ccc(F)c(F)c3)C2)s1 (stereo unspecified)	-27.1%	-24.4%	6.2%	2.1%	4.7	-6.1%
COc1ccc(N2C(=O)C(Cl)=C(N3CCOCC3)C2=O)cc1	-18.6%	29.1µM*	-25.7%	u	-12.7	5.1%
Cc1ccc(-n2nnnc2Sc2nc([N+](=O)[O-])nn2C)c(C)c1	16.4µM*	u	-14.4%	-22.7%	u	x
CCn1c(C(=O)N2CCC(C(=O)N3CCN(c4ccc(OC)cc4)CC3)CC2)cc2sccc21	9.2µM*	13µM*	x	x	x	x
CCOc1cc(CN2CCN(CCc3ccccc3)C(CCO)C2)ccc1OC (stereo unspecified)	u	u	-5.4%	-9.2%	-68.9*	-2.8%
COc1cc2nc(Nc3cccc(F)c3)nc(N)c2cc1OC	11.6µM*	5.8µM*	u	u	x	u
O=c1c(CCc2ccccc2)nc2cnc(Oc3ccccc3)nc2n1C[C@H]1CCCO1	u	18.4µM*	x	x	x	x
Cc1ccccc1-c1nc(CS(=O)CC(=O)NC2CCCCC2)c(C)o1 (stereo unspecified)	-23.9%	-23.2%	-0.9%	-7.5%	5.8	11.6%
CCCCC[C@@H](C)N1C[C@@H](COCc2ccccc2)Oc2cc(N3CC[C@@H](O)C3)ccc2S1(=O)=O	u	16.4µM*	u	u	-6.0	x
OC(c1ccc(F)c(F)c1)c1ncc(-c2cccc(F)c2)[nH]1 (stereo unspecified)	u	-18.7%	-2.6%	-4.8%	0.1	x
COc1ccc(CN2C(=O)C(CC(=O)NC3CCCCC3)CC(C(=O)N(C(C)C)C(C)C)=C2C)cc1 (stereo unspecified)	u	14.6µM*	-1.7%	-7.2%	-18.9	x
Cc1ccc(NC(=O)C2=C(C(=O)O)CCCC2)cc1Br	31.8%	4.8%	7.8%	17.0%	-4.9	-1.9%
CCCCN(C=O)c1c(CC)nc2ccc(C(=O)NCc3ccc4c(c3)OCO4)cn12	u	u	3.1%	14.4%	-8.0	x
Cc1cccc(C)c1NC(=O)C(c1ccccc1F)n1c(=O)c(-c2ccccc2)nc2ccccc21 (stereo unspecified)	u	20.6µM*	-13.0%	-17.3%	-5.2	x
O=C(Nc1ccc(C(=O)Nc2ccccc2Cl)cc1)c1cccnc1	-21.8%	-27.8%	5.8µM*	8.2µM*	-0.7	u
O=C(N/N=C/c1cc(Br)ccc1O)C(=O)Nc1ccccc1OC(F)(F)C(F)F	5.01µM*	2.82µM*	0.891µM*	1.41µM*	155.9	-11.9%
SMILES	DT40 TDP1 CPT	TDP1 cell noCPT	HT1080 IDH1KD tx	HT1080NT lethal	IL-1B inflam inh	ELG1 DNA repair
Cc1cc(NC(=O)c2cc3ccccc3o2)ccc1NC(=O)c1ccccc1	-24.1%	u	7.2%	0.5%	u	-12.9%
Cc1ccc(C(=O)NCCc2ccc(S(N)(=O)=O)cc2)cc1-n1cnc2cccnc21	-22.7%	-19.6%	x	x	x	x
Cc1[nH]n(-c2ccc([N+](=O)[O-])cc2)c(=O)c1C=NCCN1CCN(C(=O)c2ccc(Br)cc2)CC1	18.4µM*	14.6µM*	u	u	u	u
CCCSc1ncc(Cl)c(C(=O)Nc2nc3ccc(C)cc3s2)n1	3.6%	-25.2%	x	x	x	x
CCNc1ncc2nc(-c3cn(C)c4ccccc34)c(=O)n(Cc3ccc(F)cc3)c2n1	-8.9%	-12.5%	x	x	x	x
Cc1ccnc(NC(=O)C2CCN(S(=O)(=O)c3cccc4nonc34)CC2)c1	-1.6%	-29.2%	5.1%	11.6%	-50.7*	u
COc1ncc2nc(CCc3ccccc3)c(=O)n(CCc3ccccc3)c2n1	u	-1.0%	x	x	x	x
COc1ccc(C(=O)N2CCN(c3ccc(NC(=O)Cc4ccccc4)cc3)CC2)cc1	u	u	-15.5%	-15.8%	0.8	9.2µM*
COC(=O)[C@H](Cc1ccccc1)NC(=O)Cn1ccc(NC(=O)OCc2ccccc2)nc1=O	u	u	1.1%	0.0%	u	3.4%
CCOC(=O)c1sc2nc3n(c(=O)c2c1C)CCCCC3	3.7%	u	-12.8%	0.9%	-1.5	u
Cc1ccccc1-c1ocnc1C(=O)Nc1ccccc1NC(=O)c1ccccn1	u	u	u	3.66µM*	-3.1	u
O=C(Cc1n[nH]c(=O)c2ccccc12)Nc1cc(Cl)ccc1-n1cncn1	-9.3%	u	14.4%	-4.3%	12.2	-18.7%
O=C(Nc1ccc(Cl)cc1)C(Cl)C(=O)c1ccccc1 (stereo unspecified)	9.2µM*	13µM*	u	-12.1%	u	u
